{"source": "paper PMC7819943", "about": "“Rice protein-binding microarrays: a tool to detect cis-acting elements near promoter regions in rice”", "note": "The full ranking holds about 39,000 sequences; the median of “fluorescence intensity (a.u.)” is about 4,300, and the highest 2% start at about 39,000. The sample holds the highest values, similar sequences and a random draw of the others, so the mix is not that of the screen."}
{"molecular_target": "T1, OsSMF1 (Oryza sativa, UniProt Q6ZLB0 1-436)", "T1 sequence": "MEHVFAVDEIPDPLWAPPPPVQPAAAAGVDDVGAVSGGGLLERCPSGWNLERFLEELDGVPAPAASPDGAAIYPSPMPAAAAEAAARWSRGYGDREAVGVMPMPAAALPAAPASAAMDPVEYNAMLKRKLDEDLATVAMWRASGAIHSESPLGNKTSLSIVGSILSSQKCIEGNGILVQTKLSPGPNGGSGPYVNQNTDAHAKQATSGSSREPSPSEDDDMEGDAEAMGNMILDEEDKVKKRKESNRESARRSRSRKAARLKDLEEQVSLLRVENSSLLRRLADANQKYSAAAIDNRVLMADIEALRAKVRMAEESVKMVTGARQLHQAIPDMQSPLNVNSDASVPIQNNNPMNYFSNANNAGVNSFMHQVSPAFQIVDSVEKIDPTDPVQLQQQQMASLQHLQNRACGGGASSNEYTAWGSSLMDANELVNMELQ", "assay": "protein-binding microarray (RPBM); PBS, 2% BSA, 51.3 ng/ul salmon testes DNA, 50 uM zinc acetate, 200 nM TF, 25 C, 1 h; high values mean tight binding", "conditions": "protein: recombinant; tags: N-terminal polyhistidine and DsRed monomer fusion (pET32a); chain copies: 2; label: CyDye5-dUTP incorporated in the synthesized complementary strand; 3' TTTTT single-stranded linker to array surface; dsDNA, one strand shown", "in_short": "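Per-feature fluorescence intensity (arbitrary units), read on an Axon 4000B scanner, is the binding signal. Transcription factors carrying an N-terminal polyhistidine tag and DsRed fusion were expressed in E. coli BL21-CodonPlus and purified on Ni–NTA. A custom Agilent array, made double-stranded by primer extension with Cy5-dUTP and blocked with 2% BSA, was incubated with 200 nM protein in PBS, 2% BSA, salmon testes DNA and 50 µM zinc acetate at 25 °C for 1 h and then washed.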"}
{"sequence": "AAGAGATCCTTGTGTTTCGGAAGAATTTTGGTTGGTGTATCGGAGTCACCTAGTGCAG", "binding signal": "23500 fluorescence intensity (a.u.)"}
{"sequence": "GGTCCCTCAGCGGTTTTGGCTGACGTGGCGCATACGTGGCCGGAGTCACCTAGTGCAG", "binding signal": "51700 fluorescence intensity (a.u.)"}
{"sequence": "TTTCGCAATTATATTGATGCAGAAATCAGCAGCTCACAATCGGAGTCACCTAGTGCAG", "binding signal": "20700 fluorescence intensity (a.u.)"}
{"sequence": "CGCCACCGTCACCGACCGCGCGCGCACGCACGCACACTCCCGGAGTCACCTAGTGCAG", "binding signal": "3390 fluorescence intensity (a.u.)"}
{"sequence": "AATCATTTTATTTGACTAATACACGTCAGGATTGAATGAGCGGAGTCACCTAGTGCAG", "binding signal": "4880 fluorescence intensity (a.u.)"}
{"sequence": "CTCTTCTCCACCTCAACATTTAGCCGGCTTATAGCTACTACGGAGTCACCTAGTGCAG", "binding signal": "3960 fluorescence intensity (a.u.)"}
{"sequence": "GTCCCGCGCATTGGCGACGCGCGACCGGCACGGTCCCGCACGGAGTCACCTAGTGCAG", "binding signal": "13500 fluorescence intensity (a.u.)"}
{"sequence": "TGATCAAAGGGTTTTACTAAAGGAGTTATGGTCTAATTTTCGGAGTCACCTAGTGCAG", "binding signal": "64900 fluorescence intensity (a.u.)"}
{"sequence": "CACACTGAGTCAGCTGCCACGTCGGATAAAACCGGAGTCACGGAGTCACCTAGTGCAG", "binding signal": "10500 fluorescence intensity (a.u.)"}
{"sequence": "TATATTCGTGTCATTTAGATACCATACCACATCCTGCTACCGGAGTCACCTAGTGCAG", "binding signal": "3240 fluorescence intensity (a.u.)"}
{"sequence": "GTCAGGTGGCGGCGGCGGCGGTGGTGGCGGTGGAGGTGGACGGAGTCACCTAGTGCAG", "binding signal": "5570 fluorescence intensity (a.u.)"}
{"sequence": "CACCAGGCACCGACTGCCGTAGTGTCACCGGCCACAGTGCCGGAGTCACCTAGTGCAG", "binding signal": "3220 fluorescence intensity (a.u.)"}
{"sequence": "GGGCTCATCTTCACCGTTGTCATTCAGTTATTCACATAAGCGGAGTCACCTAGTGCAG", "binding signal": "3360 fluorescence intensity (a.u.)"}
{"sequence": "AACTCTCCAGTCTCCACCCACCTCACTCCACAGTCCACACCGGAGTCACCTAGTGCAG", "binding signal": "3150 fluorescence intensity (a.u.)"}
{"sequence": "TCCGTGACACCGTGACAGCGTGGACGTTCATAACCTTCCACGGAGTCACCTAGTGCAG", "binding signal": "9010 fluorescence intensity (a.u.)"}
{"sequence": "GTCCAGATTCGTTGTACTAGAATATGTCAGATCCAGTCCTCGGAGTCACCTAGTGCAG", "binding signal": "3410 fluorescence intensity (a.u.)"}
{"sequence": "AAAGGATGATATTTATTCGATCCTTGTTCGAATGTAGACTCGGAGTCACCTAGTGCAG", "binding signal": "55700 fluorescence intensity (a.u.)"}
{"sequence": "TTGTCGCGATGTGCCCCTTCTACGGGGTGCCACGTCACATCGGAGTCACCTAGTGCAG", "binding signal": "39500 fluorescence intensity (a.u.)"}
{"sequence": "GTGATATTCTGTCTTCCTGTGATATCAGCACTGTTTTATGCGGAGTCACCTAGTGCAG", "binding signal": "3450 fluorescence intensity (a.u.)"}
{"sequence": "ACATCCTATCCCGTGCATTGAATCAGCATTGTACAGCAAACGGAGTCACCTAGTGCAG", "binding signal": "3370 fluorescence intensity (a.u.)"}
{"sequence": "CACTCCCATTCCCATCCTCCACATCCCGCGCCATCGACCTCGGAGTCACCTAGTGCAG", "binding signal": "3400 fluorescence intensity (a.u.)"}
{"sequence": "CGATGAGCACCGCAGCGATTGACATATTGCAATATCGTTCCGGAGTCACCTAGTGCAG", "binding signal": "3550 fluorescence intensity (a.u.)"}
{"sequence": "GTTTAGATGGTGGTTTTGGCTGACGTGTCACCTACGTGGCCGGAGTCACCTAGTGCAG", "binding signal": "24200 fluorescence intensity (a.u.)"}
{"sequence": "TCTTCCTCAAAGTAAAATAGAAGCTAGGGCTAAGAGCCCACGGAGTCACCTAGTGCAG", "binding signal": "65100 fluorescence intensity (a.u.)"}
{"sequence": "CCGCGTCCGTACTCTCTAGCCTGCGGGTAAGCAACGAACTCGGAGTCACCTAGTGCAG", "binding signal": "45200 fluorescence intensity (a.u.)"}
{"sequence": "CACACCTGACACAACACTTACACATCATACCAGAAGAAAACGGAGTCACCTAGTGCAG", "binding signal": "3210 fluorescence intensity (a.u.)"}
{"sequence": "CTCACCACCACCGTCGTCATCGTCGTCGTCACCCTCCTCCCGGAGTCACCTAGTGCAG", "binding signal": "6620 fluorescence intensity (a.u.)"}
{"sequence": "TCTGCTGATGATCTCTCTCTCTCTCTGTTTCAAAGCTGATCGGAGTCACCTAGTGCAG", "binding signal": "44700 fluorescence intensity (a.u.)"}
{"sequence": "GTTCGGTTTCGCGGTCAAGCGCGTGACGTGAGGTCGCCCACGGAGTCACCTAGTGCAG", "binding signal": "5720 fluorescence intensity (a.u.)"}
{"sequence": "TAAGGCAAAAGCCAAAATTCAAATATAGTTAAAATTAAAGCGGAGTCACCTAGTGCAG", "binding signal": "7150 fluorescence intensity (a.u.)"}
{"sequence": "CCTCCGACATCTCCAGCCAATTCCAGCTCAGCTCTCGCCGCGGAGTCACCTAGTGCAG", "binding signal": "4150 fluorescence intensity (a.u.)"}
{"sequence": "CATAAATGAGATCCAGTGACGGCATGAGCATGTCCCAATTCGGAGTCACCTAGTGCAG", "binding signal": "24900 fluorescence intensity (a.u.)"}
{"sequence": "TTCCAACCCGCCCCGTGTGCTGACGTGGCAGCCATGTTGGCGGAGTCACCTAGTGCAG", "binding signal": "19300 fluorescence intensity (a.u.)"}
{"sequence": "CACCCGCGTGTATGCCAGCTAGGCTTGGCTCCGACGTGGACGGAGTCACCTAGTGCAG", "binding signal": "4790 fluorescence intensity (a.u.)"}
{"sequence": "GTCTTCACAAATCCGATGACGCCACGTCATCTATCCGGCCCGGAGTCACCTAGTGCAG", "binding signal": "46400 fluorescence intensity (a.u.)"}
{"sequence": "CAAGACGGATTTATTAAGCCTAATTAATCTATCATTAGCGCGGAGTCACCTAGTGCAG", "binding signal": "4110 fluorescence intensity (a.u.)"}
{"sequence": "GTGTTCCGCAGCGGCCGGGAGACGCGCCGGCTTGTCCCCTCGGAGTCACCTAGTGCAG", "binding signal": "42300 fluorescence intensity (a.u.)"}
{"sequence": "AATTTGGATTTGAATTATATCTGATTCAAATTTGAATTTGCGGAGTCACCTAGTGCAG", "binding signal": "3270 fluorescence intensity (a.u.)"}
{"sequence": "TAGTTAATAAAAGTCAAAATGAAGTCACAATTTGCCACGTCGGAGTCACCTAGTGCAG", "binding signal": "8180 fluorescence intensity (a.u.)"}
{"sequence": "GACCCACGCCTTCGGGTCCACATGTCATAGCCTATCCACCCGGAGTCACCTAGTGCAG", "binding signal": "3550 fluorescence intensity (a.u.)"}
{"sequence": "ATCTAATTGCCACATAAGCACTACGTCAATAACACGTTAGCGGAGTCACCTAGTGCAG", "binding signal": "10100 fluorescence intensity (a.u.)"}
{"sequence": "CGGCGAAGTAGCAAGGGTTGAGTCTGCATCATCAACCAATCGGAGTCACCTAGTGCAG", "binding signal": "3370 fluorescence intensity (a.u.)"}
